In PubChem BioAssay (NCI):
“And” between values parts separate entries of the source, which are not always exact repeats. Equal entries are not always repeated. Compounds without any hit were thinned out: in the full panel of roughly 83,000, 20% have a hit.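 Step 1: grow cells in 96-well plates. Step 2: add test compound at a single concentration. Step 3: incubate 48 h. Step 4: record percent growth.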 Values without a mark were called inactive. The source made the active and inactive calls. How the source made its calls: active means growth percent below 10; inactive means the rest.

What was measured:
Assay in all cases: NCI-60 one-dose screen, 48 h (100 = growth as untreated, 0 = no growth, -100 = all killed)
NCI-H23 lung = conditions: 10 µM unless noted
NCI-H226 lung = conditions: 10 µM unless noted
NCI-H322M lung = conditions: 10 µM unless noted
HOP-62 NSCLC = conditions: 10 µM unless noted
NCI-H460 lung = conditions: 10 µM unless noted
NCI-H522 lung = conditions: 10 µM
A549/ATCC NSCLC = conditions: 10 µM unless noted
786-0 renal = conditions: 10 µM unless noted
COLO 205 colon = conditions: 10 µM unless noted
DU-145 prostate = conditions: 10 µM unless noted
K-562 leukemia = conditions: 10 µM unless noted
MALME-3M melanoma = conditions: 10 µM unless noted
MDA-MB-231 breast = conditions: 10 µM unless noted
SF-268 CNS = conditions: 10 µM unless noted
SF-295 CNS = conditions: 10 µM unless noted
SF-539 CNS = conditions: 10 µM unless noted
UACC-257 melanoma = conditions: 10 µM unless noted
M14 melanoma = conditions: 10 µM unless noted
RXF 393 renal = conditions: 10 µM unless noted
HOP-92 NSCLC = conditions: 10 µM

| Compound | growth (NCI-H23 lung) | growth (NCI-H226 lung) | growth (NCI-H322M lung) | growth (HOP-62 NSCLC) | growth (NCI-H460 lung) | growth (NCI-H522 lung) | growth (A549/ATCC NSCLC) | growth (786-0 renal) | growth (COLO 205 colon) | growth (DU-145 prostate) | growth (K-562 leukemia) | growth (MALME-3M melanoma) | growth (MDA-MB-231 breast) | growth (SF-268 CNS) | growth (SF-295 CNS) | growth (SF-539 CNS) | growth (UACC-257 melanoma) | growth (M14 melanoma) | growth (RXF 393 renal) | growth (HOP-92 NSCLC) |
| --- | --- | --- | --- | --- | --- | --- | --- | --- | --- | --- | --- | --- | --- | --- | --- | --- | --- | --- | --- | --- |
| CC(=O)NCC(=O)c1ccc([N+](=O)[O-])cc1 | 95% | 98% | 103% | 95.8% | 104% | 109% | 101% | 103% | 105% | 109% | 101% | 101% | 97.7% | 99.1% | 106% | 109% | 101% | 109% |  |  |
| NC(Cc1c[nH]c2ccccc12)C(=O)O (stereo not given) | 106% and 108% | 90.6% and 103% | 98.8% and 111% | 64.3% and 96.3% | 105% and 101% | 86% and 93.1% | 113% and 97.8% | 69.5% and 99.7% | 117% and 103% | 103% and 113% | 136% and 101% | 118% and 96.3% | 104% and 97.1% | 105% and 101% | 99.4% and 102% | 93.8% and 96.8% | 66.9% and 94% | 93.2% and 98.4% | 91.4% and 103% |  |
| CC1=C/C(O)CC(=O)Cc2nc(co2)C(=O)N2CCC=C2C(=O)OC(C(C)C)C(C)/C=C\C(=O)NC/C=C\1 (stereo not given) | 78.7% | 82.9% | 102% |  | 102% | 21.8% | 83% | 2.53% (active) | 74.3% | 90.7% | 48.4% | 125% | 98.6% | 93.3% | 101% | 104% | 75.4% | 15.4% | 93.6% |  |
| Nc1nc(N)c2[nH]cnc2n1 | 88.6% | 102% | 111% | 88.7% | 96.2% | 50.6% | 80.2% | 91.8% | 97.6% | 73.1% | 76.5% | 125% | 99.3% | 83.8% | 84.7% | 92.8% | 56.1% | 88.2% |  |  |
| CC(C)NCC(O)c1ccc(O)c(O)c1 (stereo not given) | 98.6% and 68.3% and 98.2% | 88.4% and 114% and 98.8% | 92.1% and 96.7% and 106% | 97.9% and 90.6% and 86.7% | 108% and 101% and 105% | 82.4% and 140% | 106% and 119% and 103% | 94.9% and 90.6% and 99.7% | 107% and 114% and 104% | 110% and 119% and 103% | 112% and 101% | 101% and 88.7% and 141% | 84% and 78.9% and 85.1% | 102% and 106% and 86.6% | 108% and 110% and 105% | 95.9% and 87.7% and 85.6% | 109% and 102% | 98.1% and 96.8% and 113% | 103% and 105% |  |
| O=C(CO)C(O)C(O)C(O)C(O)CO (stereo not given) | 104% and 102% | 96.2% and 101% | 107% and 105% | 105% | 109% and 108% | 102% and 108% | 97.5% and 96.1% | 105% | 107% and 103% | 110% and 109% | 108% and 117% | 109% and 117% |  | 102% and 104% | 105% and 102% | 107% and 96.5% | 93.9% and 95.8% | 103% and 96.2% | 119% and 117% |  |
| O=C1c2c(O)ccc(O)c2C(=O)c2c(NCCNCCO)ccc(NCCNCCO)c21 | -59% (active) and -79.5% (active) | -55.7% (active) and -60.1% (active) | -29.2% (active) and -9.24% (active) | -53.4% (active) and -65.5% (active) | -57% (active) and -52.8% (active) | -91.7% (active) and -66.8% (active) | -51.4% (active) and -77.6% (active) | -15.8% (active) and -50.5% (active) | -69.5% (active) and -74.4% (active) | -36.8% (active) and -51.3% (active) | -5.45% (active) and -77.6% (active) | -64.6% (active) and -88.2% (active) | -84.3% (active) and -77.3% (active) | -73% (active) and -80% (active) | -37.8% (active) and -39.6% (active) | -38.4% (active) and -84% (active) | -4.02% (active) and -47.7% (active) | -79.7% (active) and -97.7% (active) | -86.4% (active) and -68.9% (active) |  |
| Nc1ncnc2c1ncn2C1OC(COP(=O)(O)O)C(O)C1O (stereo not given) | 110% | 113% |  | 115% |  | 114% | 114% | 105% | 130% | 120% | 119% |  | 102% | 126% |  | 105% | 110% | 111% | 131% | 103% |
| c1ccc(CNCCNCc2ccccc2)cc1 | 117% | 90.4% | 106% | 98.8% | 104% | 106% | 101% | 107% | 109% | 114% | 98.1% | 109% | 118% | 120% | 90.8% | 101% | 117% | 111% | 104% |  |
| CCCCCCCCCCNC(=O)CI | -48.8% (active) | 76.7% | 96.8% | -20.8% (active) | 101% |  | 95.1% | -81.2% (active) | -20% (active) | 99.1% | 0.309% (active) |  | 9.39% (active) | 37.1% |  | 39.1% | 66.3% | -24.8% (active) | -86.5% (active) |  |
| OC1COC(OCc2ccccc2)C(O)C1O (stereo not given) | 106% | 98.1% | 90.6% | 101% | 106% |  |  | 105% | 115% | 105% | 97.9% | 78.7% | 109% | 106% | 101% | 105% |  | 96.8% | 103% |  |
| COc1ccc2cc1Oc1ccc(cc1)C[C@H]1c3cc(c(OC)cc3CCN1C)Oc1c(OC)c(OC)cc3c1[C@H](C2)N(C)CC3 | 92.7% | 113% | 52.6% | 17.7% | 44.9% | 1.42% (active) | 39.6% | 46.3% | 44.8% | 53.1% | -75.4% (active) | 16.3% | 8.45% (active) | 78.2% | 71.8% | -74.4% (active) | 46.2% | -78.8% (active) | 47.2% |  |
